Reference: PMC4336329 (PLoS ONE, 2015)
In all, about 310,000 compounds went through this assay and about 14,000 (4.5%) showed an effect of 50% or more. The effect is printed as a negative number. Only a selection was taken, and strong results are over-represented in it overall. Where a SMILES comes first, the peptide text is derived from it. [ ]: non-standard residue; d: D form. The star is where a group is joined. ξ: configuration not given here. Cbz = O=C(OCc1ccccc1)*; ξV = CC(C)C(N)C(=O)O

Biological target: human ether-à-go-go-related gene (hERG) potassium channel (human, UniProt Q12809)
Experiment: primary screen, population patch clamp on CHO cells stably expressing hERG; higher = less effect of the substance
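Also: peak tail current of the secondary pulse compared with the same well before compound.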

Chain of human ether-à-go-go-related gene (hERG) potassium channel (Q12809 whole entry, looked up): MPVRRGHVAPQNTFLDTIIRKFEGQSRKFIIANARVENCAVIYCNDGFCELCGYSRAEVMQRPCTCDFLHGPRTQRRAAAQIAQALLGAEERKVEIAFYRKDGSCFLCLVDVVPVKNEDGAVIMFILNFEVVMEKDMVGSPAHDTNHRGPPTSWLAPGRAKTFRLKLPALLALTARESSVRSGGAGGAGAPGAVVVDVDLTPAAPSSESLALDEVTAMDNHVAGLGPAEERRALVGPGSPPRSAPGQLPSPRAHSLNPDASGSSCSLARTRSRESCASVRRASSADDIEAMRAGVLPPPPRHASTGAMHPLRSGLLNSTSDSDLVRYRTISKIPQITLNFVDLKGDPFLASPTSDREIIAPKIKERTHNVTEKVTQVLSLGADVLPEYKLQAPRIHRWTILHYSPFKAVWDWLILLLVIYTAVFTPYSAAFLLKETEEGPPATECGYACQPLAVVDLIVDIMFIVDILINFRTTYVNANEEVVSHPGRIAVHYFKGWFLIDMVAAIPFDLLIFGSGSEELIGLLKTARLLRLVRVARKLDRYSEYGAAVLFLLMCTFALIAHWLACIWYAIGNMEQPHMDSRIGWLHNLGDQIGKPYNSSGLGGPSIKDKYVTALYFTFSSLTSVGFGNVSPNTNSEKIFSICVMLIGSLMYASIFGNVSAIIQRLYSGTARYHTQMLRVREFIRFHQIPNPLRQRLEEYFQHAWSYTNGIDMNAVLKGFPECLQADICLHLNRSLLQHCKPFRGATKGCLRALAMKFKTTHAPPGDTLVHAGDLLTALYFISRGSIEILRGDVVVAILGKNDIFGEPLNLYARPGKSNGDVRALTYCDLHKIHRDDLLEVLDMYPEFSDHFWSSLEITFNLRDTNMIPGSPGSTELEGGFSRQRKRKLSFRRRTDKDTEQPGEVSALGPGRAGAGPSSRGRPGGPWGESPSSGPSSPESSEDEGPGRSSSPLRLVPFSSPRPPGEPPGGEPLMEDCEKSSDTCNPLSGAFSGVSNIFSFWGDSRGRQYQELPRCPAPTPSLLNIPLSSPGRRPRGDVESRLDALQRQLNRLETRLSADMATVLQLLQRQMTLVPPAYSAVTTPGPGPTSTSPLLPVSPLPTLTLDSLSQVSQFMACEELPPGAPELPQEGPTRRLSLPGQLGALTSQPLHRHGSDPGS

Row | Compound | hERG current change (%, negative = inhibition) at 10uM [%]
1 | COc1ccc(NC(=O)Nc2nnc(C(C)(C)C)s2)cc1 | -18.8
2 | Cc1cccnc1NC(=O)c1ccc(Br)o1 | 32.6
3 | Cc1ccc(N2C(=O)C(CN3CCCCC3)C2c2ccccc2)cc1 (centres unmarked) | -62.6
4 | COC(=O)c1nc(NC(=O)c2ccccc2)n[nH]1 | -9.58
5 | Cc1ccc(-c2cc(C(F)(F)F)n3nc(C(=O)N4CCN5CCCC5C4)cc3n2)cc1 (centres unmarked) | -48.3
6 | CCN1CCC(NC(=O)Nc2cccc(C(F)(F)F)c2)CC1 | -51.1
7 | O=C(CCl)Nc1cccc(S(=O)(=O)NC2=NCCC2)c1 | -0.632
8 | CCN(c1ccccc1)P(=O)(Nc1ccccc1)Nc1ccccc1 | 0.944
9 | CCOc1cc(-c2sc(Nc3ccc(CC)cc3)n[n+]2-c2ccccc2)ccc1OC.[Cl-] | -78.7
10 | COc1ccc2c(c1)c(=O)oc1cc(O)ccc12 | 3.99
11 | Cc1ccc(Nc2ncnc3c2nnn3Cc2ccccc2)cc1 | 8.07
12 | COc1ccc(S(=O)(=O)Cc2ccc(C(=O)NCC(OC)OC)o2)cc1 | 17.4
13 | Nc1c(Cl)cc(C(=O)c2c3ccccc3[n+]([O-])n2CCC[NH3+])cc1Cl.[Cl-] | -20.9
14 | COc1ccc(-c2nnn(CC(=O)c3ccc4c(c3)OCCO4)n2)cc1OC | 9.3
15 | CNC(=S)N/N=C/c1cn(CCOc2cccc(OC)c2)c2ccccc12 | 3.42
16 | CCN1CC2([N+](=O)[O-])CC=C(Cl)C([N+](=O)[O-])(C1)C2 (centres unmarked) | 13.9
17 | c1ccc(CCCN2CCN(c3ccccc3)CC2)cc1 | -61.3
18 | COc1ccccc1OCC(=O)[O-].[Na+] | 4.6
19 | CCCCCC(=O)N1CC2(CC(c3cccc(NC(=O)c4ccccc4)c3)=NO2)C[C@@H]1C(N)=O (some centres unmarked) | -54.6

Row | Compound | hERG current change (%, negative = inhibition) at 10uM [%]
20 | COC(=O)CCCC1=CC2=CC(=O)C(C)(OC(=O)c3cccs3)C(=O)C2=CN1Cc1ccc2c(c1)OCO2 (centres unmarked) | -7.74
21 | Cc1cc(C)cc(NC(=O)CCn2ccnc2)c1 | 3.41
22 | S=c1[nH]nc(COc2cccc(Cl)c2)n1Cc1ccccc1 | 34.4
23 | CN(C(=O)c1ccc(OC2CCN(CCc3ccccc3)CC2)cc1)C1CCOCC1 | -9.93
24 | CC1CC2c3cccc(C(=O)O)c3C(=O)N2c2ccc(Cl)cc21 (centres unmarked) | 5.97
25 | COc1cc(NC(=O)CSc2nc(C)c(C)c(C)n2)c(C)cc1[N+](=O)[O-] | 0.898
26 | COc1ccccc1NC(=O)CCS(=O)(=O)c1ccc2c(c1)NC(=O)C(C)S2 (centres unmarked) | -4.76
27 | COC(=O)c1cc(Cl)c(NC(=O)/C=C/c2ccc(Cl)cc2Cl)cc1OC | -10.9
28 | O=C(C1CC(=O)N(c2ccccc2)C1)N1CCN(c2ccc(F)cc2)CC1 (centres unmarked) | -56.7
29 | NC(=O)NC(=O)CSc1ccccc1 | 17.1
30 | CNCCOc1ccccc1-c1ccccc1.O=C(O)C(=O)O | -5.68
31 | COc1ccc(NC(=O)N2C3CCCC2CC(NC(=O)c2ccccc2)C3)cc1 (centres unmarked) | -15.9
32 | CCCN1CCN(C(=S)Nc2ccc3nc(N4CCN(CC)CC4)cc(C)c3c2)CC1 | 2.61
33 | CCOc1ccc(Cn2nnc(C(=O)NCc3ccccc3)c2N)cc1 | 11.6
34 | COC(=O)CNC(=O)C(NC(=O)OCc1ccccc1)C(C)C (centres unmarked) (Cbz-[ξV]-Gly-OMe) | 16.1
35 | NS(=O)(=O)c1cccc(NC(=O)Cc2ccc(Cl)c(Cl)c2)c1 | 6.09
36 | CNCCCOc1ccc(Cl)cc1C(C)(C)C.O=C(O)C(=O)O | -20.6
37 | CCN(CC(=O)Nc1ccc(NC(C)=O)cc1)C(=O)c1oc2ccccc2c1C | -20.2
38 | CC(C)c1ccc(NC(=S)N(C)CCc2ccccn2)cc1 | -8.91

Row | Compound | hERG current change (%, negative = inhibition) at 10uM [%]
39 | CC1C(=O)N2CCCc3cc(S(=O)(=O)N4CCN(c5ccccc5F)CC4)cc1c32 (centres unmarked) | -8.8
40 | COc1ccc(OCC(O)CNC(=O)c2ccccc2)cc1 (centres unmarked) | 9.92
41 | Oc1ccc(-c2sc(Nc3ccccc3)n[n+]2-c2ccc(F)cc2)cc1.[Cl-] | -1.63
42 | COc1ccccc1Nc1nc(NCC2CCCO2)c2ccccc2n1.Cl (centres unmarked) | -59.6
43 | O=S(=O)(c1cccs1)N1CCN(c2ccccc2Cl)CC1 | 9.51
44 | CCOc1ccc2[nH]c(=O)c(CN(CCN3CCCC3)C(=S)Nc3ccccc3OCC)cc2c1 | -70.2
45 | C#CCOCCOCCOCCNc1nc(N2CCN(C(=O)[C@H]([C@@H](C)CC)n3cc([C@@H](N)CO)nn3)CC2)nc(N2CCN(C(=O)[C@H](Cc3ccc(O)cc3)n3cc([C@@H](N)C(C)CC)nn3)CC2)n1.Cl (some centres unmarked) | 0.411
46 | COc1cccc(CN2CCC(Oc3ccc(C(=O)N4CCCCC4)cc3)CC2)c1 | -25.3
47 | N#Cc1ccc(NC(=O)CN2CCCCCC2)cc1Cl | -21.3
48 | COc1ccc(CN(C)CC(O)COc2ccc(-c3ccccc3)cc2)cc1OC (centres unmarked) | -69.4
49 | CC(=O)NS(=O)(=O)c1ccccc1 | 9.31
50 | COc1ccc(S(=O)(=O)N(CC(=O)NCc2cccnc2)C2CCCCC2)cc1OC | -12.7
51 | C/C(=N\NC(=O)c1cccc(S(=O)(=O)N2CCOCC2)c1)c1ccc(C#N)cc1 | -52.6
52 | CCN(CC)CCNC(=O)C(Oc1ccccc1)Oc1ccccc1 | -65.4
53 | COCCN=C1Sc2nc3c(C)cccc3cc2CN1Cc1ccco1 | 8.49
54 | COC(=O)c1ccc(COc2cccc3c2CCN(Cc2cccc(C)c2)C3=O)o1 | -3.41
55 | CCOC(=O)c1nc2cc3n(c(CC(C)C)c-2c1C)CC(C)=C3C.Cl | -74
56 | C=CCCCCc1nc2ccccc2c(=O)n1N | 6.28
